Compound activity: PubChem, National Center for Advancing Translational Sciences (NCATS)
Pol kappa inh-1 – qHTS for Inhibitors of Polymerase Kappa; DNA polymerase kappa (Homo sapiens), Q9UBT6; purified Pol kappa, fluorescent DNA synthesis assay, 10 min; Potency, µM (highest dose often 107 µM), without a hit: at the highest dose activity, negative = inhibition, hits mostly inhibitors; hit rate 0.53% among 400,000; AID 588579, 2011; also: potency is read from the fitted curve at half-maximal effect; % is scaled to controls: 0 for no effect and ±100 for the full control effect
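50 nM final substrate added after 15 min RT preincubation of 10 nM Pol kappa with compound; fluorescence read at 0 and 10 min.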
Pol beta inh – qHTS Assay for Inhibitors of DNA Polymerase Beta. P06746. Pol beta primer extension/strand displacement, fluorescence kinetic. Potency, µM (titrated, usually from 114 µM), inactives show at the top dose activity change, negative = inhibition, most hits filed as inhibitors. hit rate 1.3% among 340,000; also: potency is read from the fitted curve at half-maximal effect; % is scaled to controls: 0 for no effect and ±100 for the full control effect
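Pol beta (10 nM) was preincubated with compound for 15 min at room temperature. The reaction was then started with 50 nM substrate and read immediately and after a further 10 min at room temperature.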
PI5P4Ka inh – qHTS for Inhibitors of phosphatidylinositol 5-phosphate 4-kinase (PI5P4K); PI5P4Kalpha enzyme, ADP-Glo luminescence, 60 min; active compounds read low; AID 652105, 2013; hit rate 1.2% among 330,000; max response, %; Phosphatidylinositol 5-phosphate 4-kinase type-2 alpha (Homo sapiens), P48426; active = max response of -50% or lower; inconclusive = between -30% and -50%; inactive = -30% or higher; also: value at the top dose of about 77 µM; % is scaled to controls: 0 for no effect and ±100 for the full control effect
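qHTS, 1536-well: enzyme/substrate mix, compound by pin tool, 5 microM ATP final; RT 60 min; ADP-Glo reagents 1 (45 min) then 2 (30 min); luminescence.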
PI4K2A inh – qHTS for small molecular inhibitors of PI4K2A. purified PI4K2A, ADP-Glo luminescence, 1 h; active compounds read low. activity change, negative = inhibition, % at 76.9 µM. hit rate 0.13% among 420,000. Phosphatidylinositol 4-kinase type 2-alpha (Homo sapiens), Q9BTU6. AID 1346378, 2018; in the data active = activity change below about -50%; inconclusive = mostly about -30% to -49%;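 also: -100% = wells without enzyme as full effect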
Target sequence (Q9BTU6 whole entry, looked up): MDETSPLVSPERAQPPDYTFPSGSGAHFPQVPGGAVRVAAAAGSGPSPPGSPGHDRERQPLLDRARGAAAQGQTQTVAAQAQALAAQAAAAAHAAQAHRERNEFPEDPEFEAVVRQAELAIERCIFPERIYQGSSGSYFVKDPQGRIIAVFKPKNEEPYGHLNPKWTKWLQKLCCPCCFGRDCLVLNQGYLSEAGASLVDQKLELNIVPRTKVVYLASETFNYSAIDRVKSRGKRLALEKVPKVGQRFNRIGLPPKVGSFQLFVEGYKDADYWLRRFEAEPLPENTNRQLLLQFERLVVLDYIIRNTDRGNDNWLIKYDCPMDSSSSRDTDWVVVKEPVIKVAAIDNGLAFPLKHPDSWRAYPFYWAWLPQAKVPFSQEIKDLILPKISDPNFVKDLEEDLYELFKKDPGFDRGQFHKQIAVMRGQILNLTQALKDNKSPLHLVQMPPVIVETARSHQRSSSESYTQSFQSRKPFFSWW
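PI4K2A activity was measured by ADP-Glo luminescence: enzyme (4 ug/mL stock) and phosphatidylinositol (1.2 mM stock) in Tris pH 7.5/MgCl2/EGTA/Triton X-100 buffer were reacted with ATP (300 microM stock) for one hour at ambient temperature.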
POLI inh – qHTS for Inhibitors of Polymerase Iota; DNA polymerase iota (Homo sapiens), Q9UNA4; Pol iota fluorescent replication assay, 10 min; Potency, µM (doses to about 115 µM), for the others: at the highest dose activity, negative = inhibition, hits mostly inhibitors; hit rate 1% among 390,000; also: potency is read from the fitted curve at half-maximal effect
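Pol iota at 10 nM preincubated 15 min with compounds at room temperature; reaction started with fluorescent substrate, 50 nM final. Fluorescence read kinetically at 0 and 10 min; buffer-only wells as negative control.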
Pol eta inh-1 – qHTS for Inhibitors of Polymerase Eta. DNA polymerase eta (Homo sapiens), Q9Y253. recombinant Pol eta, fluorescent DNA replication assay. Potency, µM (highest dose often 114 µM), without a hit: at the highest dose activity change, negative = inhibition, actives largely listed as inhibitors. hit rate 1.2% among 390,000. AID 588591, 2011; also: potency is read from the fitted curve at half-maximal effect; % is scaled to controls: 0 for no effect and ±100 for the full control effect
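Pol eta (10 nM) was preincubated with compounds for 15 min at room temperature, after which fluorescent replication substrate (50 nM final) was added to start the reaction. Fluorescence was read kinetically at 0 and 10 min.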
GALK inh confirm – Confirmation Assay for Inhibitors of Human Galactokinase (GALK); hit rate 70% among 150; purified GALK, Kinase-Glo ATP depletion luminescence; shares compounds with Pol eta inh-1; AID 2015, 2009; Potency, µM (titrated, usually from 115 µM), for the others: top-dose activity, negative = inhibition, actives largely listed as inhibitors
GALK redox cs – Confirmatory Assay for Inhibitors of Human Galactokinase (GALK): Phenol-HRP redox assay counterscreen; Potency, µM (highest dose often 115 µM), inactives show at the top dose activity change, negative = H2O2 signal, actives largely listed as inhibitors; AID 2035, 2009; hit rate 40% among 150; shares compounds with Pol eta inh-1; Phenol red-HRP H2O2 redox cycling, absorbance 600 nm
HEK293 tox – Secondary Assay for Inhibitors of Human Galactokinase (GALK): HEK-293 Cell Viability Assay; hit rate 10% among 170; shares compounds with Pol eta inh-1; HEK-293 viability, ATP luminescence (CellTiter-Glo), 24/48 h; AID 2547, 2010; Potency, µM (doses to about 46.1 µM), for inactives: at the top dose activity change, negative = cytotoxicity, most hits filed as inhibitors; also: potency is read from the fitted curve at half-maximal effect; % is scaled to controls: 0 for no effect and ±100 for the full control effect
Pol kappa inh-2 – qHTS for Inhibitors of Polymerase Kappa: Confirmatory Assay for Cherry-picked Compounds. shares compounds with Pol eta inh-1. purified Pol-kappa, fluorescent strand-displacement substrate. Potency, µM, most hits filed as inhibitors. hit rate 76% among 920. AID 720501, 2013; also: potency is read from the fitted curve at half-maximal effect
Pol eta inh-2 – qHTS for Inhibitors of Polymerase Eta: Confirmatory Assay for Cherry-picked Compounds. shares compounds with Pol eta inh-1. hit rate 64% among 2,600. Pol eta primer extension, TAMRA/BHQ fluorescence, 10 min. Potency, µM, most hits filed as inhibitors; also: potency is read from the fitted curve at half-maximal effect
Active calls of the source: *; [ ] = another dose, or the depositor's remark. This is a sample that favours compounds with a hit; in the whole collection about 2.8% have one here. Unless noted, calls follow the shape of the dose curve; as a rule, active = well fitted curve in the direction sought with a large enough effect; inconclusive = small, poorly fitted or top-dose-only effect, or another doubt; inactive = no such curve, though single readings can be large; an effect the other way counts as inactive or inconclusive.

What do the screens show for `CC(=O)NN1C(=O)/C(=C/c2ccc(Br)o2)SC1=S`?
Pol kappa inh-1: 7.9µM*; Pol beta inh: inconclusive; PI5P4Ka inh: inconclusive; PI4K2A inh: -27; POLI inh: 2.5µM*; Pol eta inh-1: 4µM*; Pol eta inh-2: inconclusive

How did Fc1cccc2sc(Nc3nc4cc5c(cc4s3)OCO5)nc12 do in these assays?
Pol kappa inh-1: -2%; Pol beta inh: 14%; PI5P4Ka inh: inconclusive; PI4K2A inh: -6; POLI inh: -11%; Pol eta inh-1: -12%

How did CCC(Sc1nc2ncccc2[nH]1)C(=O)Nc1ccccc1F (stereo not drawn) do in these assays?
Pol kappa inh-1: 1%; Pol beta inh: 9%; PI4K2A inh: -3; POLI inh: -6%; Pol eta inh-1: -15%

What do the screens show for `CC(=O)c1ccccc1NS(=O)(=O)c1cccc2nonc12`?
Pol kappa inh-1: 2%; Pol beta inh: -20%; PI5P4Ka inh: 2; PI4K2A inh: 0; POLI inh: -9%; Pol eta inh-1: 10%

What do the screens show for `COCCCn1c(=N)c(S(=O)(=O)c2ccccc2)cc2c(=O)n3cc(C)ccc3nc21`?
Pol kappa inh-1: 2%; Pol beta inh: -1%; PI4K2A inh: 9; POLI inh: 8%; Pol eta inh-1: -17%

What do the screens show for `CNc1ncnc(Sc2nc(N)nc3nc[nH]c23)c1[N+](=O)[O-]`?
Pol kappa inh-1: -19%; PI5P4Ka inh: -23; PI4K2A inh: -5; POLI inh: inconclusive; Pol eta inh-1: 2%

Results for COc1ccc(/C=C/C(=O)O)cc1S(=O)(=O)NCc1ccco1 ?
Pol kappa inh-1: -21%; Pol beta inh: inconclusive; PI5P4Ka inh: -10; PI4K2A inh: -4; POLI inh: inconclusive; Pol eta inh-1: 56µM*; Pol eta inh-2: 67*

How did CCCc1cc(=O)oc2cc(OCC(=O)NC(Cc3c[nH]c4ccc(O)cc34)C(=O)O)c(Cl)cc12 (stereo not drawn) do in these assays?
Pol kappa inh-1: inconclusive; Pol beta inh: -14%; PI5P4Ka inh: 8; PI4K2A inh: -12; POLI inh: inconclusive; Pol eta inh-1: 40µM*; Pol eta inh-2: inconclusive

Results for COc1ccc(NC(=O)Cn2cc(S(=O)(=O)Cc3ccc(F)cc3)c3ccccc32)cc1OC ?
Pol kappa inh-1: -20%; Pol beta inh: -25%; PI4K2A inh: -10; POLI inh: inconclusive; Pol eta inh-1: 50µM*; Pol kappa inh-2: inconclusive

Results for NC(=O)c1csc(-c2ccncc2)n1 ?
Pol kappa inh-1: -11%; Pol beta inh: -2%; PI5P4Ka inh: 3; PI4K2A inh: 26; POLI inh: 0%; Pol eta inh-1: -2%

How did CCC(=O)N1CCc2cc(Br)cc(S(=O)(=O)CCC(=O)NCCc3ccc(C)cc3)c21 do in these assays?
Pol kappa inh-1: -5%[60.1 µM]; Pol beta inh: 1%; PI4K2A inh: -6; POLI inh: 16%; Pol eta inh-1: -18%

Results for COc1ccc(CNS(=O)(=O)c2ccc3c(c2)NC(=O)C(C)C(=O)N3)cc1 (stereo not drawn) ?
Pol kappa inh-1: -9%; Pol beta inh: 1%; PI4K2A inh: -16; POLI inh: 6%; Pol eta inh-1: -9%

What do the screens show for `CCN(CC)c1ccc(/C=C2/C(=O)c3ccc(C(=O)O)cc3C2=O)cc1`?
Pol kappa inh-1: 79µM*; Pol beta inh: inconclusive; PI5P4Ka inh: -92*; PI4K2A inh: -24; POLI inh: 18µM*; Pol eta inh-1: 3.5µM*; Pol kappa inh-2: 7.5*; Pol eta inh-2: 38*

How did O=C(O)c1ccc(/C=N/Nc2ccc(S(=O)(=O)N3CCCC3)cc2[N+](=O)[O-])cc1 do in these assays?
Pol kappa inh-1: -9%; Pol beta inh: 0%; PI5P4Ka inh: -11; PI4K2A inh: -5; POLI inh: -2%; Pol eta inh-1: 0%

How did C=CCSC1=N/C(=C\c2ccc3c(c2)OCO3)C(=O)S1 do in these assays?
Pol kappa inh-1: -16%; Pol beta inh: 23%; PI5P4Ka inh: 8; PI4K2A inh: 4; POLI inh: -1%; Pol eta inh-1: -2%

How did CCCCN1Cc2c(nc3cc(-c4ccco4)[nH]n3c2=O)C1=O do in these assays?
Pol kappa inh-1: inconclusive; Pol beta inh: 25µM*; PI5P4Ka inh: inconclusive; PI4K2A inh: -12; POLI inh: inconclusive; Pol eta inh-1: inconclusive; Pol eta inh-2: 30*

How did Cc1cc2oc(C(=O)Nc3ccc(S(=O)(=O)N(C)Cc4ccccc4)cc3)cc(=O)c2cc1C do in these assays?
Pol kappa inh-1: -14%; Pol beta inh: -22%; PI4K2A inh: -1; POLI inh: -2%; Pol eta inh-1: -4%
